{
  "source": "PubChem BioAssay (Tox21)",
  "note": "Where “and” joins values, the source holds several entries; their conditions need not be identical. Identical values can stand only once. Inconclusive results are not listed. The source holds several records for some structures; these can differ, active in one and inactive in another. Calls of active or inactive are those of the source. Unless noted, the call rests on the fitted dose curve. On the % scale 0 is the no-effect control and ±100 the full control effect; potency means the concentration at half of the fitted maximal effect.",
  "data": [
    {"test": "qHTS assay for small molecule agonists of the p53 signaling pathway (AID 651631); further: nearly all actives have a fitted effect of over 15% in size", "settings": "HCT-116 p53RE-bla reporter, beta-lactamase FRET ratio, 16 h; series mostly up to 73.3 µM; activation: at the top concentration", "method_in_brief": "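We treat p53RE-bla HCT-116 cells with compounds for 16 h at 37 °C, add LiveBLAzer B/G FRET substrate for 2 h at room temperature, and measure fluorescence intensity.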", "values": [
      {"compound": "CC(C)CCOC(=O)c1ccc(N(C)C)cc1", "activation": "1.86% (inactive)"},
      {"compound": "CC(=O)C1=C(C)[C@@H]2C[C@@]3(C1)[C@H](C)CC[C@H]3C2(C)C", "Potency": "inactive"},
      {"compound": "C=CC(=O)OCCCCCCOC(=O)C=C", "Potency": "11 µM (active)"},
      {"compound": "O=C(OCc1ccccc1)c1ccc(O)cc1", "activation": "3.62% (inactive)"},
      {"compound": "O=Nc1ccc(Nc2ccccc2)cc1", "Potency": "27.4 µM (active)"},
      {"compound": "Oc1c(Cl)cc(Cl)cc1Sc1cc(Cl)cc(Cl)c1O", "Potency": "11.9 µM (active) and 34.9 µM (active) and 21.7 µM (active)"},
      {"compound": "CNCCC(Oc1ccc(C(F)(F)F)cc1)c1ccccc1", "note": "(stereo not given)", "Potency": "53.8 µM (active)"},
      {"compound": "O", "Potency": "inactive"},
      {"compound": "CC(C)(C)NC(=O)[C@@H]1CN(Cc2cccnc2)CCN1C[C@@H](O)C[C@@H](Cc1ccccc1)C(=O)N[C@H]1c2ccccc2C[C@H]1O", "activation": "-2.65% (inactive)"},
      {"compound": "CC(=O)Nc1ccc(C(=O)CCl)cc1", "Potency": "inactive and 24.3 µM (active)"},
      {"compound": "CC[C@]1(O)C[C@@H]2CN(CCc3c([nH]c4ccccc34)[C@@](C(=O)OC)(c3cc4c(cc3OC)N(C)[C@H]3[C@@](O)(C(=O)OC)[C@H](OC(C)=O)[C@]5(CC)C=CCN6CC[C@]43[C@@H]65)C2)C1", "Potency": "0.0422 µM (active)"},
      {"compound": "CCCN[C@H]1CCc2nc(N)sc2C1", "Potency": "inactive"}
    ]},
    {"test": "qHTS assay for small molecules that induce genotoxicity in human embryonic kidney cells expressing luciferase-tagged ATAD5 (AID 651632; active means well fitted activation curve with a large enough effect in the repeat runs; further: nearly all actives have a fitted effect of over 15% in size)", "settings": "HEK293T ATAD5-luciferase induction, 16 h; series mostly up to 83.3 µM; activation: at the top concentration", "method_in_brief": "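Reporter cells (HEK293T) express luciferase-tagged ATAD5, a protein that accumulates after DNA damage. Treat 16 hr at 37C/5% CO2, add Amplite, wait 30 min at RT, and read luminescence.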", "values": [
      {"compound": "CC(C)CCOC(=O)c1ccc(N(C)C)cc1", "Potency": "13.3 µM (active)"},
      {"compound": "CC(N)=O", "activation": "3.47% [at 260 µM] (inactive)"},
      {"compound": "CCCCCCCCCCCCc1ccccc1O", "Potency": "inactive"},
      {"compound": "N[C@@H]1CONC1=O", "activation": "-1.33% (inactive)"},
      {"compound": "O=C(Cl)c1cccc(C(=O)Cl)c1", "Potency": "inactive"},
      {"compound": "CC(=O)CC(=O)Nc1ccc2[nH]c(=O)[nH]c2c1", "activation": "0.893% (inactive)"},
      {"compound": "C1COC(NC(C2CC2)C2CC2)=N1", "activation": "1.73% (inactive)"},
      {"compound": "CCCCCC(=O)O[C@]1(C(C)=O)CC[C@H]2[C@@H]3CCC4=CC(=O)CC[C@]4(C)[C@H]3CC[C@@]21C", "Potency": "inactive"},
      {"compound": "c1cc(C(c2ccc(OCC3CO3)cc2)C(c2ccc(OCC3CO3)cc2)c2ccc(OCC3CO3)cc2)ccc1OCC1CO1", "note": "(stereo not given)", "activation": "3.21% (inactive)"},
      {"compound": "CC(C)(c1ccccc1)c1ccc(Nc2ccc(C(C)(C)c3ccccc3)cc2)cc1", "Potency": "inactive"},
      {"compound": "CC(=O)C1=C(C)[C@@H]2C[C@@]3(C1)[C@H](C)CC[C@H]3C2(C)C", "Potency": "inactive"},
      {"compound": "CCC(C)(Oc1ccc(C2(c3ccc(OC(C)(CC)C(=O)O)cc3)CCCCC2)cc1)C(=O)O", "note": "(stereo not given)", "activation": "3.22% (inactive)"},
      {"compound": "COc1nc(C)nc(Cl)c1NC1=NCCN1", "activation": "-1.98% [at 39.1 µM] (inactive)"},
      {"compound": "CCC(=O)/C=C/C1C(C)=CCCC1(C)C", "note": "(stereo not given)", "Potency": "inactive"},
      {"compound": "COc1ccc(COC(C)=O)cc1", "Potency": "inactive"},
      {"compound": "CCCCCCCCCCCCCC[P+](CCCC)(CCCC)CCCC", "Potency": "inactive"},
      {"compound": "Oc1ccc(Cl)cc1Cc1cc(Cl)ccc1O", "Potency": "inactive"},
      {"compound": "Oc1c(Cl)cc(Cl)cc1Sc1cc(Cl)cc(Cl)c1O", "Potency": "inactive"},
      {"compound": "CCn1c2ccccc2c2cc(N)ccc21", "Potency": "inactive"},
      {"compound": "Cc1c(O)cccc1C(=O)N[C@@H](CSc1ccccc1)[C@H](O)CN1C[C@H]2CCCC[C@H]2C[C@H]1C(=O)NC(C)(C)C", "Potency": "inactive"},
      {"compound": "Nc1ccc2cc3ccccc3cc2c1", "Potency": "27.8 µM (active)"},
      {"compound": "NC(=Nc1ccccc1)Nc1ccccc1", "Potency": "15 µM (active)"},
      {"compound": "CC(=O)Nc1ccc(C(=O)CCl)cc1", "Potency": "inactive and 24.3 µM (active)"},
      {"compound": "BrC1CCC(Br)C(Br)CCC(Br)C(Br)CCC1Br", "note": "(stereo not given)", "Potency": "inactive"},
      {"compound": "COc1ccc(Cc2cnc(N)nc2N)cc1OC", "activation": "4.97% (inactive)"},
      {"compound": "CCCCC(CC)COC(=O)CC(C(=O)OCC(CC)CCCC)S(=O)(=O)O", "note": "(stereo not given)", "Potency": "inactive"},
      {"compound": "CC[C@]1(O)C[C@@H]2CN(CCc3c([nH]c4ccccc34)[C@@](C(=O)OC)(c3cc4c(cc3OC)N(C)[C@H]3[C@@](O)(C(=O)OC)[C@H](OC(C)=O)[C@]5(CC)C=CCN6CC[C@]43[C@@H]65)C2)C1", "Potency": "1.19 µM (active) and 266 nM (active)"},
      {"compound": "CCCOC(=O)c1cc(O)c(O)c(O)c1", "Potency": "inactive"},
      {"compound": "CCOc1ccc2c(c1)C(C)=CC(C)(C)N2", "Potency": "inactive"},
      {"compound": "CCCCCCC(O)CCCCCCCCCCC(=O)O", "note": "(stereo not given)", "Potency": "inactive"}
    ]},
    {"test": "qHTS assay for small molecule agonists of the p53 signaling pathway - cell viability (AID 651633); further: nearly all actives have a fitted effect of over 30% in size", "settings": "p53RE-bla HCT-116 viability, ATP luminescence, 16 h; series mostly up to 83.3 µM; activity change, negative = cytotoxicity: at the top concentration", "method_in_brief": "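p53RE-bla cells, seeded at 4,000 per well and rested 5 h at 37 C/5% CO2, received compounds in DMSO for 16 h at 37 C. CellTiter-Glo was then added, and luminescence was read after 30 min at room temperature to gauge cytotoxicity.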", "values": [
      {"compound": "CC(C)CCOC(=O)c1ccc(N(C)C)cc1", "activity change, negative = cytotoxicity": "-6.01% (inactive)"},
      {"compound": "CC(N)=O", "activity change, negative = cytotoxicity": "10.5% [at 260 µM] (inactive)"},
      {"compound": "CCCCCCCCCCCCc1ccccc1O", "Potency": "26.9 µM (active) and 24.3 µM (active)"},
      {"compound": "N[C@@H]1CONC1=O", "activity change, negative = cytotoxicity": "13.7% (inactive)"},
      {"compound": "O=C(Cl)c1cccc(C(=O)Cl)c1", "Potency": "inactive"},
      {"compound": "CC(=O)CC(=O)Nc1ccc2[nH]c(=O)[nH]c2c1", "activity change, negative = cytotoxicity": "18.1% (inactive)"},
      {"compound": "C1COC(NC(C2CC2)C2CC2)=N1", "activity change, negative = cytotoxicity": "18.5% (inactive)"},
      {"compound": "CCCCCC(=O)O[C@]1(C(C)=O)CC[C@H]2[C@@H]3CCC4=CC(=O)CC[C@]4(C)[C@H]3CC[C@@]21C", "Potency": "26.6 µM (active) and 54.1 µM (active)"},
      {"compound": "c1cc(C(c2ccc(OCC3CO3)cc2)C(c2ccc(OCC3CO3)cc2)c2ccc(OCC3CO3)cc2)ccc1OCC1CO1", "note": "(stereo not given)", "Potency": "inactive"},
      {"compound": "CC(C)(c1ccccc1)c1ccc(Nc2ccc(C(C)(C)c3ccccc3)cc2)cc1", "Potency": "inactive"},
      {"compound": "CC(=O)C1=C(C)[C@@H]2C[C@@]3(C1)[C@H](C)CC[C@H]3C2(C)C", "Potency": "inactive"},
      {"compound": "C=CC(=O)OCCCCCCOC(=O)C=C", "activity change, negative = cytotoxicity": "-9.91% (inactive)"},
      {"compound": "CCC(C)(Oc1ccc(C2(c3ccc(OC(C)(CC)C(=O)O)cc3)CCCCC2)cc1)C(=O)O", "note": "(stereo not given)", "activity change, negative = cytotoxicity": "16.6% (inactive)"},
      {"compound": "O=C(OCc1ccccc1)c1ccc(O)cc1", "Potency": "inactive"},
      {"compound": "COc1nc(C)nc(Cl)c1NC1=NCCN1", "activity change, negative = cytotoxicity": "20.4% [at 39.1 µM] (inactive)"},
      {"compound": "CCC(=O)/C=C/C1C(C)=CCCC1(C)C", "note": "(stereo not given)", "activity change, negative = cytotoxicity": "-4.81% (inactive)"},
      {"compound": "COc1ccc(COC(C)=O)cc1", "Potency": "inactive"},
      {"compound": "CCCCCCCCCCCCCC[P+](CCCC)(CCCC)CCCC", "Potency": "24.2 µM (active) and 15.4 µM (active)"},
      {"compound": "Oc1ccc(Cl)cc1Cc1cc(Cl)ccc1O", "Potency": "18.8 µM (active) and 55.5 µM (active) and 43.3 µM (active)"},
      {"compound": "CNCCC(Oc1ccc(C(F)(F)F)cc1)c1ccccc1", "note": "(stereo not given)", "Potency": "60.3 µM (active)"},
      {"compound": "O", "Potency": "inactive"},
      {"compound": "CCn1c2ccccc2c2cc(N)ccc21", "Potency": "inactive"},
      {"compound": "Cc1c(O)cccc1C(=O)N[C@@H](CSc1ccccc1)[C@H](O)CN1C[C@H]2CCCC[C@H]2C[C@H]1C(=O)NC(C)(C)C", "Potency": "21.1 µM (active)"},
      {"compound": "Nc1ccc2cc3ccccc3cc2c1", "Potency": "inactive"},
      {"compound": "NC(=Nc1ccccc1)Nc1ccccc1", "Potency": "inactive"},
      {"compound": "CC(=O)Nc1ccc(C(=O)CCl)cc1", "Potency": "inactive and 30.6 µM (active)"},
      {"compound": "BrC1CCC(Br)C(Br)CCC(Br)C(Br)CCC1Br", "note": "(stereo not given)", "Potency": "15.3 µM (active) and 25.9 µM (active)"},
      {"compound": "COc1ccc(Cc2cnc(N)nc2N)cc1OC", "activity change, negative = cytotoxicity": "6.22% (inactive)"},
      {"compound": "CCCCC(CC)COC(=O)CC(C(=O)OCC(CC)CCCC)S(=O)(=O)O", "note": "(stereo not given)", "Potency": "29.8 µM (active) and 58.8 µM (active) and 61.1 µM (active)"},
      {"compound": "CCCOC(=O)c1cc(O)c(O)c(O)c1", "Potency": "inactive"},
      {"compound": "CCCN[C@H]1CCc2nc(N)sc2C1", "Potency": "inactive"},
      {"compound": "CCOc1ccc2c(c1)C(C)=CC(C)(C)N2", "Potency": "inactive"},
      {"compound": "CCCCCCC(O)CCCCCCCCCCC(=O)O", "note": "(stereo not given)", "Potency": "inactive"}
    ]}
  ]
}
